Source: the supplement of paper PMC10849652
Of roughly 7,900 targets only a part is listed; those with a hit were picked by preference. About 0.6% of all pairs of compound and target were hits.

What follows are targets tested with COc1cc(Nc2ncc3c(n2)-c2ccc(Cl)cc2C(c2c(F)cccc2OC)=NC3)ccc1C(=O)O [alisertib] (assay: log2 fold change, soluble protein after heating vs DMSO (PISA); higher = thermal stabilisation; K562 cells, 10 uM, 30 min; active = over 0.2 and 3.5 SD of the protein, either way, in both replicates (recomputed)).
Summary of the method: (§1)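 Thermal stability values are relative to control samples and come from duplicates. They are expressed as log2 fold changes. For measurement, K562 cells (2×10^6 cells/mL) received 10 μM compound for 30 min, and aliquots were heated for 3 min over 48°C-58°C, pooled, and extracted at 4°C in PBS with 0.5% NP-40. Soluble protein, the supernatant after 21,000xg for 90 min, was quantified by TMTpro 16plex LC-MS/MS with equalised channel sums.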

Sequence of UniProt Q5SSJ5 (Q5SSJ5 whole entry, looked up): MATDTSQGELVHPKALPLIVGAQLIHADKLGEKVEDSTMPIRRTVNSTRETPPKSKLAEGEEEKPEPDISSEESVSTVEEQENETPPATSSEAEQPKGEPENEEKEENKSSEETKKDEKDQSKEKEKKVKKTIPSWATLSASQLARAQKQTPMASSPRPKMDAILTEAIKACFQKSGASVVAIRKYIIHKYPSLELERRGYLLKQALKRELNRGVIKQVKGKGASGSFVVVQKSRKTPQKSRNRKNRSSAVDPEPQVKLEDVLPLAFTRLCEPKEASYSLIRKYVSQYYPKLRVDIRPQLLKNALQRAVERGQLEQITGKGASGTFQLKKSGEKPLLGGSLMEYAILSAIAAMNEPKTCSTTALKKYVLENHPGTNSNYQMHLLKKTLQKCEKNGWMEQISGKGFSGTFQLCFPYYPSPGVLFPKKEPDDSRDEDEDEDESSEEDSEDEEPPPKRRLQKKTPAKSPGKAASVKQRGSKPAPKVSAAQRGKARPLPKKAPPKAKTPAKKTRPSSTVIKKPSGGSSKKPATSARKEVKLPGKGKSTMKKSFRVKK
Sequence of UniProt P30519 (P30519 whole entry, looked up): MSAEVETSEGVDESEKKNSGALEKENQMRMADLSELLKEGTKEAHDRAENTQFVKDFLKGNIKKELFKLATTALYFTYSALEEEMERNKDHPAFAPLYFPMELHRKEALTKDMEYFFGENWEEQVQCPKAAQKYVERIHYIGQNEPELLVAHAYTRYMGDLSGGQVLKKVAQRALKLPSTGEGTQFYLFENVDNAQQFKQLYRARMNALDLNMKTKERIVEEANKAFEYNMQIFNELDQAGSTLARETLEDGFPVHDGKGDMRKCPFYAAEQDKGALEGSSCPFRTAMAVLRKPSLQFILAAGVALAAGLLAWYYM
Sequence of UniProt P55795 (P55795 whole entry, looked up): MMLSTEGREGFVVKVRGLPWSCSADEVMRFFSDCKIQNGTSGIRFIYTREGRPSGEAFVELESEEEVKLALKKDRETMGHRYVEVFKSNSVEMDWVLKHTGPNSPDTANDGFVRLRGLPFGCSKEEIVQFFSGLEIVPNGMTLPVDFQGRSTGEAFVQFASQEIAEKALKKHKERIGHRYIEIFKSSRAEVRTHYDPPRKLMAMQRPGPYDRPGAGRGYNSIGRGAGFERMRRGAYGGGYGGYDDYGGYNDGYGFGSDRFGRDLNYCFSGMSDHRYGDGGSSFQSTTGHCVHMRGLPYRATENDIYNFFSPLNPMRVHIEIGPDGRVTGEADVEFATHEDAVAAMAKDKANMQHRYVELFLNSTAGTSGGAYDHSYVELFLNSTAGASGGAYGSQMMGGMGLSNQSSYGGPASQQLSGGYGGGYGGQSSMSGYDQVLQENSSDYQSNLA
Sequence of UniProt O95363 (O95363 whole entry, looked up): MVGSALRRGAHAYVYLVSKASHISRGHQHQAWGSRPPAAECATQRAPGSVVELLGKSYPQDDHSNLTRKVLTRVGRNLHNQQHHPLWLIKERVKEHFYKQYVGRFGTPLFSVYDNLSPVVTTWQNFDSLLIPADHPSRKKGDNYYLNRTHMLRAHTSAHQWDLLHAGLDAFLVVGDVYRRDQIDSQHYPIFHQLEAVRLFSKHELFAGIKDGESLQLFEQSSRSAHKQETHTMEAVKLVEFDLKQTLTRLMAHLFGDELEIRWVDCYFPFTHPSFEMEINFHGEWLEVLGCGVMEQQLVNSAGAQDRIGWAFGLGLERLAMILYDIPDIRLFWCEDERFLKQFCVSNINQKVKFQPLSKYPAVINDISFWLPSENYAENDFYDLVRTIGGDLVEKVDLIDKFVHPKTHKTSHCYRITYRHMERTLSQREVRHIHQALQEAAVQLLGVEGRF
Sequence of UniProt P09105 (P09105 whole entry, looked up): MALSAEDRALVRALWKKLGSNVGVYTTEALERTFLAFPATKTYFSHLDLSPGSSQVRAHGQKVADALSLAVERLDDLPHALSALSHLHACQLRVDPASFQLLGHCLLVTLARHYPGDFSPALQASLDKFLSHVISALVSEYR
Sequence of UniProt P00367 (P00367 whole entry, looked up): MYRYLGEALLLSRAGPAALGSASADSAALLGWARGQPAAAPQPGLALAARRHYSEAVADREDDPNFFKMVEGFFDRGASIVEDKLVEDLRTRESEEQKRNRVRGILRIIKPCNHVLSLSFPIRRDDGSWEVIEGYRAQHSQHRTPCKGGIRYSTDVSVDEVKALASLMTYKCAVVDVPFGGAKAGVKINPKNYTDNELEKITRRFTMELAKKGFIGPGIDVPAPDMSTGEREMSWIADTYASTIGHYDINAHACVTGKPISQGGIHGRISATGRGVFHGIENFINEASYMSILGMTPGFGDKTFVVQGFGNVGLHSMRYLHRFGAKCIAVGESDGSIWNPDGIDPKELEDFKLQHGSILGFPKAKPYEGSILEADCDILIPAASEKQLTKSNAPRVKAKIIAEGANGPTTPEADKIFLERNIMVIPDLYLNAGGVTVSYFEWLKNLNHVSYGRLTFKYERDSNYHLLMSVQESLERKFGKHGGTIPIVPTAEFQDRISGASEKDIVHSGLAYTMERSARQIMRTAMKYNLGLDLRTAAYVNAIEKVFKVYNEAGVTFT
Sequence of UniProt Q9UJ14 (Q9UJ14 whole entry, looked up): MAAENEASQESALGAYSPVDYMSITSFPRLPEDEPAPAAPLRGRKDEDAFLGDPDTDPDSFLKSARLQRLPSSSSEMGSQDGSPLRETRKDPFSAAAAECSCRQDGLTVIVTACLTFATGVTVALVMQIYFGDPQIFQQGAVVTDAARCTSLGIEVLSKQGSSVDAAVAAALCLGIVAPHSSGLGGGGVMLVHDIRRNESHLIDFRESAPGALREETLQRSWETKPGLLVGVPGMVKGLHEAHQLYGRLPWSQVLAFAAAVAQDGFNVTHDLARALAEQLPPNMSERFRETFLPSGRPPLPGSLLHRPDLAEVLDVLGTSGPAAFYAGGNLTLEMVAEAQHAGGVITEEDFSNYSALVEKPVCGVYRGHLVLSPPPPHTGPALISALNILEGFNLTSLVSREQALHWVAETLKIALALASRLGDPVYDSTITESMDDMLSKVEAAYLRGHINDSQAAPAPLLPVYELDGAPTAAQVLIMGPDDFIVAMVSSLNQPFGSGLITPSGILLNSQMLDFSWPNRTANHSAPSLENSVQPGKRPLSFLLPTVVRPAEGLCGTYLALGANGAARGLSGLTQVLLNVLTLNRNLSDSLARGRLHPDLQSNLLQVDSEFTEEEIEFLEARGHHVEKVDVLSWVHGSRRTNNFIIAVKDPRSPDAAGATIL
Sequence of UniProt P52655 (P52655 whole entry, looked up): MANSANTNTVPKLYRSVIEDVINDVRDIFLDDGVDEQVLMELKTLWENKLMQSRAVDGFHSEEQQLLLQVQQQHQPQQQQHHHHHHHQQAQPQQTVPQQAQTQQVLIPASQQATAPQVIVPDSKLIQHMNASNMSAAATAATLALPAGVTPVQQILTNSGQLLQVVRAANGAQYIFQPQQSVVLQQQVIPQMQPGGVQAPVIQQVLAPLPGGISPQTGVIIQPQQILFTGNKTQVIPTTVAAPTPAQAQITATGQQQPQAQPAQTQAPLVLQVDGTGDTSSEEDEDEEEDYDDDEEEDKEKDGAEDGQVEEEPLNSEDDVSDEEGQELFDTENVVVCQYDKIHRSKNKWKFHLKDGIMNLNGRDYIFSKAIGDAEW
Sequence of UniProt Q658Y4 (Q658Y4 whole entry, looked up): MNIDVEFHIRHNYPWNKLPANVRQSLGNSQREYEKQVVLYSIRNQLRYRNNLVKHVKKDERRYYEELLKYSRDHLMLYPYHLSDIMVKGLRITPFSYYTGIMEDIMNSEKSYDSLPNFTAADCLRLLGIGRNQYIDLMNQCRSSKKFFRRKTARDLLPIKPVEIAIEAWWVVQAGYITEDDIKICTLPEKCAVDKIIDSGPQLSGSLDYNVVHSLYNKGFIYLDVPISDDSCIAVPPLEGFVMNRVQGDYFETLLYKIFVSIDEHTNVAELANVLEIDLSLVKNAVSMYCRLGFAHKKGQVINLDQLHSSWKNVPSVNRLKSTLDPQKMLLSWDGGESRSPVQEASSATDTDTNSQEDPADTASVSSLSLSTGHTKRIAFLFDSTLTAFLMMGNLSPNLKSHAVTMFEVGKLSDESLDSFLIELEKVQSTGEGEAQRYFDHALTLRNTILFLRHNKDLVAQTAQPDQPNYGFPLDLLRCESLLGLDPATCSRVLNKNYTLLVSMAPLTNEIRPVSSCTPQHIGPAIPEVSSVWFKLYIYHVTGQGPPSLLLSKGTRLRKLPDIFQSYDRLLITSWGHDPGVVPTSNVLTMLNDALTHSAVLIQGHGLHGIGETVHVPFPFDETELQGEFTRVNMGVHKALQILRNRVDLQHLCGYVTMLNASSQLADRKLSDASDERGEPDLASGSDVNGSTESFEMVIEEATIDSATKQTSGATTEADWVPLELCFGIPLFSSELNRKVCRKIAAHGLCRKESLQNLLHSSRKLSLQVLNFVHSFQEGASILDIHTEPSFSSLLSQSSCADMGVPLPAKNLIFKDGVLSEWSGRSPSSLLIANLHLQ
Sequence of UniProt P49356 (P49356 whole entry, looked up): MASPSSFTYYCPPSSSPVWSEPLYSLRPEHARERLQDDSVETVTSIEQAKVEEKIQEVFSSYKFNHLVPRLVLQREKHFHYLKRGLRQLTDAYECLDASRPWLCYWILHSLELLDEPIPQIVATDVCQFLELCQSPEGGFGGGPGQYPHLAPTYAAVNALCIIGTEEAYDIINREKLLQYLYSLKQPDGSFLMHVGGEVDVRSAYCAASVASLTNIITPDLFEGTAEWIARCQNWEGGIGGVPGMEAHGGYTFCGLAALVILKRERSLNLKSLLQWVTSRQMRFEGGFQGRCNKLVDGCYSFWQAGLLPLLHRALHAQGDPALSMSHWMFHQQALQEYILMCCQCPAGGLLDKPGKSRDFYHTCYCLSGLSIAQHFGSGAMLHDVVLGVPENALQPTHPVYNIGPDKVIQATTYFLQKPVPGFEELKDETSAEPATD
Sequence of UniProt P02008 (P02008 whole entry, looked up): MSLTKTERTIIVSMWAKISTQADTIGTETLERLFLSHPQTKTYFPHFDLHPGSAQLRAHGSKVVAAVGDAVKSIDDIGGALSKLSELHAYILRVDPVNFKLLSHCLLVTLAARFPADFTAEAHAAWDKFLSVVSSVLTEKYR

Target	log2 fold change
HP1BP3 (UniProt Q5SSJ5)	-0.069 (inactive)
FARS2 (UniProt O95363)	0.137 (inactive)
HNRNPH2 (UniProt P55795)	0.058 (inactive)
GEMIN5 (UniProt Q8TEQ6)	-0.041 (inactive)
FNTB (UniProt P49356)	-0.074 (inactive)
GTF2A1 (UniProt P52655)	-0.126 (inactive)
FAM91A1 (UniProt Q658Y4)	-0.076 (inactive)
HBQ1 (UniProt P09105)	-0.115 (inactive)
GGT7 (UniProt Q9UJ14)	-0.07 (inactive)
HMOX2 (UniProt P30519)	-0.03 (inactive)
GLUD1 (UniProt P00367)	-0.039 (inactive)

Each target was assayed with COc1cc2nc(-c3cc(F)ccc3O)nc(N[C@@H]3CNC[C@H]3C(C)(C)O)c2cc1OC in the same assay as above.
Summary of the method: as §1

Target	log2 fold change
HECTD1 (UniProt Q9ULT8)	-0.04 (inactive)
FMC1 (UniProt Q96HJ9)	-0.008 (inactive)
GABARAPL2 (UniProt P60520)	0.033 (inactive)
HOMER1 (UniProt Q86YM7)	-0.023 (inactive)
H2AZ1 (UniProt P0C0S5)	-0.046 (inactive)
GOLGB1 isoform 2 (UniProt Q14789)	0.072 (inactive)
GLCCI1 (UniProt Q86VQ1)	-0.096 (inactive)
GUSB (UniProt P08236)	-0.084 (inactive)
H2AFX (UniProt P16104)	-0.136 (inactive)
HSPA8 (UniProt E9PK54)	-0.208 (inactive)
HBA1 (UniProt P69905)	-0.154 (inactive)
FKBP7 (UniProt Q9Y680)	0.047 (inactive)
GYG1 (UniProt P46976)	-0.163 (inactive)
HNRNPH1 (UniProt P31943)	-0.192 (inactive)
HBZ (UniProt P02008)	-0.055 (inactive)
GALC (UniProt P54803)	0.099 (inactive)
FUCA2 (UniProt Q9BTY2)	0.011 (inactive)

Target	log2 fold change
GEMIN2 (UniProt O14893)	-0.045 (inactive)
FANCD2 isoform 1 (UniProt Q9BXW9)	0.053 (inactive)
GNAS (UniProt Q5JWF2)	0.052 (inactive)
HSD17B12 (UniProt Q53GQ0)	0.135 (inactive)
HAT1 (UniProt O14929)	0.066 (inactive)
GLS (UniProt O94925)	0.22 (inactive)
HP1BP3 (UniProt Q5SSJ5)	-0.053 (inactive)
FARS2 (UniProt O95363)	0.033 (inactive)
HNRNPH2 (UniProt P55795)	-0.231 (inactive)
GEMIN5 (UniProt Q8TEQ6)	-0.235 (active)
FNTB (UniProt P49356)	-0.057 (inactive)
GTF2A1 (UniProt P52655)	-0.069 (inactive)
FAM91A1 (UniProt Q658Y4)	-0.003 (inactive)
HBQ1 (UniProt P09105)	-0.05 (inactive)
GGT7 (UniProt Q9UJ14)	-0.098 (inactive)
HMOX2 (UniProt P30519)	0.036 (inactive)
GLUD1 (UniProt P00367)	-0.001 (inactive)

These targets were tested with COc1cc2ncnc(Nc3ccc(F)c(Cl)c3)c2cc1OCCCN1CCOCC1 [gefitinib] in the same assay as above.
Summary of the method: as §1

Target	log2 fold change
HECTD1 (UniProt Q9ULT8)	-0.016 (inactive)
FMC1 (UniProt Q96HJ9)	0.06 (inactive)
GABARAPL2 (UniProt P60520)	-0.014 (inactive)
HOMER1 (UniProt Q86YM7)	0.086 (inactive)
H2AZ1 (UniProt P0C0S5)	0.121 (inactive)
GOLGB1 isoform 2 (UniProt Q14789)	-0.02 (inactive)
GLCCI1 (UniProt Q86VQ1)	0.109 (inactive)
GUSB (UniProt P08236)	-0.013 (inactive)
H2AFX (UniProt P16104)	0.049 (inactive)
HSPA8 (UniProt E9PK54)	-0.077 (inactive)
HBA1 (UniProt P69905)	0.032 (inactive)
FKBP7 (UniProt Q9Y680)	0.086 (inactive)
GYG1 (UniProt P46976)	-0.028 (inactive)
HNRNPH1 (UniProt P31943)	-0.015 (inactive)
HBZ (UniProt P02008)	0.003 (inactive)
GALC (UniProt P54803)	-0.014 (inactive)
FUCA2 (UniProt Q9BTY2)	-0.013 (inactive)

Target	log2 fold change
GEMIN2 (UniProt O14893)	0.032 (inactive)
FANCD2 isoform 1 (UniProt Q9BXW9)	-0.033 (inactive)
GNAS (UniProt Q5JWF2)	0.108 (inactive)
HSD17B12 (UniProt Q53GQ0)	0.103 (inactive)
HAT1 (UniProt O14929)	0.008 (inactive)
GLS (UniProt O94925)	0.033 (inactive)
HP1BP3 (UniProt Q5SSJ5)	0.154 (inactive)
FARS2 (UniProt O95363)	-0.114 (inactive)
HNRNPH2 (UniProt P55795)	0.02 (inactive)
GEMIN5 (UniProt Q8TEQ6)	0.013 (inactive)
FNTB (UniProt P49356)	0.02 (inactive)
GTF2A1 (UniProt P52655)	0.111 (inactive)
FAM91A1 (UniProt Q658Y4)	-0.013 (inactive)
HBQ1 (UniProt P09105)	0.033 (inactive)
GGT7 (UniProt Q9UJ14)	0.055 (inactive)
HMOX2 (UniProt P30519)	0.006 (inactive)
GLUD1 (UniProt P00367)	0.076 (inactive)
